Experimental findings from ChEMBL document CHEMBL4513216, “Probing the Open Global Health Chemical Diversity Library for Multistage-Active Starting Points for Next-Generation Antimalarials” (ACS Infect Dis, 2020) are described below.

The whole screen tested about 68,000 compounds, of which about 2,700 (4%) showed an effect of 50% or more. The sample holds strong results, similar compounds and a random draw of the others, so the mix is not that of the screen.

The test system of this experiment is Plasmodium berghei. Description: Screen against P. berghei liver stage (PbLuc), transformed with Luciferase, at 2uM. As to conditions: tested at 2 uM. Format: functional, HepG2.
As for `OC1CCN(c2cnnc3ccccc23)CC1`, the INHIBITION is on record as -1.81%. `O=C(CC1CC1)N1CCC2(CC1)CN(c1ncccn1)CCO2`: the INHIBITION was -26.24%. The same measure for `CCN(CC1CCOC1)C(=O)c1ccn(-c2ccc(OC)cc2)n1` (configuration not stated): -8.85%; for `Cc1ncccc1CNc1ccc(OCCO)nc1`: 3.49%; for `Cc1cc(C(=O)N2CCC3(CC(=O)NC3=O)C2)c(-c2ccccc2)o1` (configuration not stated): 15.87%. Regarding `CCCN1CCN(C(=O)c2scnc2C)CC1`, the INHIBITION came out at -21.84%. The same measure for `O=c1[nH]c(NCCCO)nc2c1C1(CCCC1)Cc1ccccc1-2`: 43.82%.

Regarding `CC(C)c1nc2c(n1C)CCN(CC(=O)Nc1ccncc1)C2`, the INHIBITION is -14.17%. As for `CN1CCC2(CCN(c3ncc(F)cn3)CC2)C1=O`, the INHIBITION is on record as 34.19%. Turning to `Cc1cnc(N)c(C(=O)C2CCN(C(=O)c3cnc(C)nc3C)CC2)c1`, the INHIBITION amounted to 69.08%.

With `CC(=O)N1CCC(C(=O)N(CC(F)F)c2cccc(Cl)c2)CC1`, the INHIBITION is 23.06%. To `CC(C)c1ccc(CN2CCC3(CCCN(c4nncs4)C3)C2)cc1` (configuration not stated) belongs 5.52%; to `Cc1nc(N2CCN(C(=O)c3ccco3)CC2)c2c(n1)c(C)nn2C`, 1.77%; to `CN(CC(=O)Nc1ccncc1)CC1CCCN1c1cccnn1` (configuration not stated), -22.08%. The same measure for `COc1cccc(-c2noc(C3CCN(Cc4cccs4)C3)n2)c1` (configuration not stated): 11.1%; for `CC(C)[C@@H]1CN(C(=O)CCc2ccc(F)cc2)C[C@H]1C(=O)O`: 18.63%; for `Cc1csc(C2CCCN(C(=O)c3c[nH]c(C)n3)C2)n1` (configuration not stated): -92.68%. To `CC(O)c1cnn(-c2ccccc2)c1` (configuration not stated) belongs 23.06%.

For `CCc1ccc(CNc2ccccc2CN2CCC(O)CC2)o1`, the INHIBITION is recorded as -10.29%.

Regarding `CSc1nccc(N2CCC(NCc3ccc4nsnc4c3)CC2)n1`, the INHIBITION is given as -60.25%. The same measure for `CCCC1(CO)CCCN(C(=O)CNC(C)=O)C1` (configuration not stated): 15.27%. To `Cc1cc(C)nc(N2CCC(c3ccnc(N(C)C)n3)CC2)n1` belongs -42.91%. To `O=C(CC1CNCCO1)N1CCC(c2cc(N3CCCC3)ncn2)CC1` (configuration not stated) belongs 48.93%; to `CC(C)C(=O)N1CCC12CCCN(C(=O)c1ccnnc1)C2` (configuration not stated), -40.36%.

For `O=C(N1CCCC1)N1CCN(c2ccc(Cl)nn2)C(=O)C1`, the INHIBITION is given as 11.51%.

On to `OC1(CN2CCCC(Cn3cncn3)C2)CCCCC1` (configuration not stated), for which the INHIBITION is reported as 19.9%. Take `CCc1noc(CS(=O)(=O)Cc2nc(Cc3ccccc3)no2)n1`: the INHIBITION is 34%.

On to `CCC(C)c1noc(C2CCN(C(=O)c3cccs3)CC2)n1` (configuration not stated), for which the INHIBITION stood at -50.86%.

As for `CN(C)CC(=O)N1CCOCC(Cc2ccccn2)C1` (configuration not stated), the INHIBITION came out at 54.44%.

`Cc1cc(C)nc(NCCCC(=O)NCCn2ccc3ccccc32)n1`: the INHIBITION was -12.76%. To `O=C(NC1CCC(O)CC1)c1ccc2nc(-c3ccccc3)cn2c1` (configuration not stated) belongs 2.17%. Regarding `COc1ccc(C)cc1CN1CCN(Cc2nccn2C)CC1`, the INHIBITION amounted to 50.61%. The same measure for `CC(C)C(O)C(C)(C)CNC(=O)NCc1ccc(-n2cncn2)cc1` (configuration not stated): 53.19%.

`COc1ccccc1CCc1nc(CC2CCN(C)CC2)no1`: the INHIBITION was determined as 34.46%. Regarding `Cc1cn2c(n1)CCC(NC(=O)CCn1cncn1)C2` (configuration not stated), the INHIBITION is recorded as 19.64%. As for `C[C@H]1C[C@H]2CN(C(=O)CCOc3ccccc3)CC[C@H]2O1`, the INHIBITION is recorded as -12.84%.

As for `O=C(CSc1ccccc1F)NS(=O)(=O)c1ccc2c(c1)OCCO2`, the INHIBITION is reported as 12.81%. The same measure for `Cc1nc(CN2CCCN(Cc3nc4c(F)cccc4[nH]3)CC2)no1`: 27.86%; for `Cc1cc(CN2CCN(C(=O)NCc3ccc(C)s3)CC2)on1`: 6.63%; for `OC1(c2ccc(F)cc2)CCN(Cc2ccccc2N2CCCC2)CC1`: 58.02%.

Consider `O=C1CCCN1CCCNCc1cc(O)c2cccc(Cl)c2n1`, for which the INHIBITION amounted to -15.85%. To `Nc1nc(O)cc(N2CCC(c3cc(Cc4ccccc4)n[nH]3)CC2)n1` belongs 5.41%; to `Clc1cnccc1N1CCCOCC1`, -149.33%; to `O=C(c1ccc(=O)[nH]c1)N1CCC(Oc2cccc(C(F)(F)F)c2)CC1`, 57.75%. The same measure for `Cc1cc(CN2C[C@@H]3COC[C@]3(c3nnc(C)o3)C2)no1`: -83.05%; for `CCCC1COCCN1Cc1ccc(S(=O)(=O)NC)cc1` (configuration not stated): 30.96%. Consider `O=C(NCc1cc(-c2ccccc2)no1)NCC1CCCO1` (configuration not stated), for which the INHIBITION stood at -3.26%. To `NC(=O)C1CCN(C(=O)NCc2ccc3c(c2)OCCO3)CC1` belongs 42.17%; to `CCSc1ncc(-c2nccn2CCN(C)C)cn1`, 59.03%; to `CCN1C[C@@H]2[C@@H](OC)CCN(S(=O)(=O)c3ccccc3F)[C@@H]2C1`, -22.38%. Consider `CCN(Cc1ccc2c(c1)OCO2)C(=O)c1ccc(C)[nH]c1=O`, for which the INHIBITION is 0.26%. To `Cn1cc(C(=O)NCc2ccc(OC3CCCCC3)nc2)ccc1=O` belongs 2.66%; to `COCc1n[nH]c2c1CN(Cc1cccs1)C2`, 56.21%; to `O=S(=O)(c1ccc2c(c1)OCCO2)N1CCc2ccccc2C1`, 50.57%. To `CCCn1nc(C)c2c1NC(=O)CC2c1ccc(CN2CCCC2)s1` (configuration not stated) belongs 5.02%; to `Cc1n[nH]c(C2CN(C(=O)c3ccc4c(c3)CCCC4)CCO2)n1` (configuration not stated), -1.87%; to `CNC(=O)C1CCN(c2ncc3c(n2)CCN3c2ccccc2)C1` (configuration not stated), 51.96%. Take `COc1nn(C)cc1C(=O)NCC(OC)c1ccccc1C` (configuration not stated): the INHIBITION is 24.09%.

On to `O=C(C1CCCCO1)N1CCc2ncnc(NCCO)c2CC1` (configuration not stated), for which the INHIBITION is 57.89%. The same measure for `CN(C)CCNC(=O)[C@H]1C[C@H]2CN(C(=O)NC3CCCC3)C[C@@H]1O2`: 43.87%; for `CCN1Cc2cc(F)ccc2N(C(C)=O)CCC1=O`: -10.65%. For the molecule `Cc1ccc(CN2CCCN(Cc3cscn3)CC2)cc1`, the INHIBITION turned out to be -6.56%. The same measure for `Cc1ccc([C@@H]2CN(C(=O)c3csc(C)n3)C[C@H]2NC(=O)C2CC2)cc1`: -67.56%; for `Cc1cc(CN2CCC(N(C)Cc3noc(C4CC4)n3)C2)no1` (configuration not stated): -17.31%. Regarding `COC(=O)CNC(=O)C12CCC(=O)N1c1cc(Cl)ccc1S2` (configuration not stated), the INHIBITION is 48.21%.

As for `CC(=O)N[C@H]1C[C@@H](c2nc(-c3ccc4c(c3)OCO4)no2)N(C)C1`, the INHIBITION is listed as 57.31%. To `CC(C)(C)c1n[nH]c(C2CN(C(=O)c3ccsc3)CCO2)n1` (configuration not stated) belongs 31.19%.
